Records with an inconclusive call do not appear. Activity calls are given as the source filed them. Unless noted, calls follow the shape of the dose curve; as a rule, active = well fitted curve in the direction sought with a large enough effect; inconclusive = small, poorly fitted or top-dose-only effect, or another doubt; inactive = no such curve, though single readings can be large; an effect the other way counts as inactive or inconclusive.
How the values were obtained:
[1] = S16 Schwann cell viability assay (CellTiter-Glo assay) (AID 624031);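 also: cellular ATP luminescence as a viability measure; plate controls were DMSO-treated cells for no effect and cell-free wells for full effect; nearly all actives have a fitted effect of over 70% in size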
How it was run: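 Native S16 Schwann cells (rat), serum-containing medium, overnight attachment then 24 h drug exposure at 37 °C/5% CO2. CellTiter-Glo ATP signal; normalized to cell-free and vehicle wells.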

[2] = S16 Schwann cell PMP22 intronic element firefly luciferase assay (AID 624032); also: nearly all actives have a fitted effect of over 30% in size; also: potency is read from the fitted curve at half-maximal effect
How it was run: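 Rat S16 Schwann cells stably carrying a PMP22 intronic element-driven Fluc reporter were seeded overnight, then exposed to compounds for 24 h at 37 °C. Luminescence was normalized to PTC124 (positive control) and DMSO (0% activity).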

[3] = system: DFO2036; assay: qHTS profiling for inhibitors of Plasmodium falciparum proliferation (AID 504749); also: nearly all actives have a fitted effect of over 60% in size; also: potency is read from the fitted curve at half-maximal effect;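 as to activity, negative = inhibition: 0% = DMSO vehicle and full inhibition = artemisinin control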; conditions: P. falciparum in erythrocytes, SYBR Green DNA, 72 h; series mostly up to 28.7 µM
How it was run: (§1)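 Quantitative HTS: compounds pinned into medium, infected erythrocytes added (0.3% parasitemia, 2.5% hematocrit), 72 h culture at 37 C under 5% CO2. Saponin/Triton lysis with SYBR Green I, overnight RT, then fluorescence read.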

[4] = system: TAB109; assay: as above; conditions: P. falciparum in erythrocytes, SYBR Green DNA, 72 h; series mostly up to 28.7 µM
How it was run: as §1

[5] = S16 Schwann cell PMP22 intronic element beta-lactamase assay (AID 624044; calls by dose curve;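 also: 0% = DMSO and -100% = potassium clavulanate positive control; nearly all actives have a fitted effect of over 15% in size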); conditions: S16 rat Schwann cells, PMP22 element beta-lactamase FRET, 24 h; ratio activity, negative = inhibition: at 38.3 µM (top of the series)
How it was run: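 Beta-lactamase reporter under a PMP22 intronic regulatory element in stable S16 rat Schwann cells; 24 h compound exposure. 460 nm blue signal normalized between DMSO (0%) and potassium clavulanate, with 535 nm FRET tracking viability; curves classed by r2 and response.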

[6] = molecular target: Ubiquitin carboxyl-terminal hydrolase 1 (Homo sapiens) (UniProt O94782); assay: Inhibitors of USP1/UAF1: Pilot qHTS (AID 504865);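 also: rhodamine fluorescence freed from ubiquitin-rhodamine substrate followed over time; top concentration of the series differs between compounds; % is scaled to controls: 0 for no effect and ±100 for the full control effect; nearly all actives have a fitted effect of over 35% in size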
Ubiquitin carboxyl-terminal hydrolase 1 (Homo sapiens), sequence (O94782 whole entry, looked up): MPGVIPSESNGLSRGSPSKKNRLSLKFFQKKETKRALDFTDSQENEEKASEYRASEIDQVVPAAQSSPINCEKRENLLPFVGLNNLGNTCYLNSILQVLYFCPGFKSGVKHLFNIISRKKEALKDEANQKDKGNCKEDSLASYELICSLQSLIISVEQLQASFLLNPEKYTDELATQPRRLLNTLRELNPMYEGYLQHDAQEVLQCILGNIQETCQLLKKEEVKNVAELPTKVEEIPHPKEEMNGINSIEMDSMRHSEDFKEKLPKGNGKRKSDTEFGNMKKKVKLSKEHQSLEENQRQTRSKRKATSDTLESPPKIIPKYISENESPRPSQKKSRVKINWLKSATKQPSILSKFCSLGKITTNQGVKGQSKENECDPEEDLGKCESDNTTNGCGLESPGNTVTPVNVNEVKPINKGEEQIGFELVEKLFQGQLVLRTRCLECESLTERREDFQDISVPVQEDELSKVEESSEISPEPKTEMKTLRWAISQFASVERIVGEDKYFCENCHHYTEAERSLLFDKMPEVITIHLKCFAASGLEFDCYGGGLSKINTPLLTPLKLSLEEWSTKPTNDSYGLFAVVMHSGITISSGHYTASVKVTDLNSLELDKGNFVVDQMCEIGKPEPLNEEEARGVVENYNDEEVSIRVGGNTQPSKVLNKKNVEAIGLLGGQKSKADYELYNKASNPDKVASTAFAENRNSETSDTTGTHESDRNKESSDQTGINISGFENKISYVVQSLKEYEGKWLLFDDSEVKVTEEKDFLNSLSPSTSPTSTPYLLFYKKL
How it was run: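 Kinetic fluorescence assay: 1nM USP1/UAF1, 15 min compound preincubation, then 150nM Ub-Rho; 480/540 nm.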

[7] = molecular target: Cytochrome P450 3A4 (Homo sapiens) (UniProt P08684); assay: qHTS Assay for Inhibitors and Substrates of Cytochrome P450 3A4 (AID 884); also: % is scaled to controls: 0 for no effect and ±100 for the full control effect; nearly all actives have a fitted effect of over 50% in size
Cytochrome P450 3A4 (Homo sapiens), sequence (P08684 whole entry, looked up): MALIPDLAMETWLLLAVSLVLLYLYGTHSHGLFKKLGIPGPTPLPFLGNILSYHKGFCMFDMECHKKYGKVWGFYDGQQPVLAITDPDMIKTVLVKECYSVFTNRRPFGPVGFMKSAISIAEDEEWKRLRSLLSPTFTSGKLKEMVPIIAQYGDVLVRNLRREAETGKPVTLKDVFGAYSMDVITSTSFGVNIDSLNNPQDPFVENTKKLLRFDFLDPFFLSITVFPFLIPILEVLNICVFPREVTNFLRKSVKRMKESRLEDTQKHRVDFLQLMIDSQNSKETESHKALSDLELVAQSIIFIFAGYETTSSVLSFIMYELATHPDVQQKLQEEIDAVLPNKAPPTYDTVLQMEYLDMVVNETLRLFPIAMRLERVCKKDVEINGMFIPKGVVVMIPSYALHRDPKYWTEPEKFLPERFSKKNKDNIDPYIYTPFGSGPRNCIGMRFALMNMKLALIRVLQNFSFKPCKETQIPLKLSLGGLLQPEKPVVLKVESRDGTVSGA
How it was run: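 Luminescent readout of luciferin produced by CYP3A4 (20 nM) dealkylation of Luciferin-PPXE, 25 uM (its KM). NADPH-driven reaction ran 60 min at RT after 10 min compound preincubation; data scaled to 57 uM ketoconazole as 100% inhibition.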

[8] = Confirmation and Secondary Assay for Modulators of Hemoglobin Beta Chain Splicing at IVS2 654 locus (AID 910);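 also: per-well total GFP intensity by laser scanning cytometry after 2-day treatment; % of control where 0% means no effect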
How it was run: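 HeLa cells stably carrying EGFP interrupted by mutant beta-globin IVS2-654 intron (CMV-driven) were treated with compound for 2 days at 37C; corrected splicing was scored as total peak GFP intensity per well (488 nm excitation, 500-520 nm emission).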

[9] = Confirmation and Secondary Assay for Modulators of Hemoglobin Beta Chain Splicing at IVS2 705 locus (AID 930);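 also: HeLa cells stably expressing the EGFP-705 splicing reporter; GFP fluorescence per well restored by corrected splicing of the IVS2-705 intron in EGFP; % of control where 0% means no effect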
How it was run: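 Stable HeLa line with EGFP disrupted by mutant beta-globin intron 2 (705). Overnight attachment, then 2 days of compound at 37C, 5% CO2. Signal: peak GFP intensity summed over objects 5-250 µm.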

CC12C=CC(=O)C=C1[C@@H](F)CC1C2C(O)CC2(C)C1CC[C@]2(O)C(=O)CO (stereo not given in full)
inactive: Potency [1] | Potency [2] | Potency [3] | Potency [4]

CC1CCC(C(C)C)C(O)C1 (stereo not given)
inactive: Potency [1] | Potency [2] | Potency [5] | Potency [3] | Potency [4]

NC(C(=O)O)c1ccc(O)cc1 (stereo not given)
inactive: Potency [6] | Potency [1] | Potency [2] | Potency [5] | Potency [3] | Potency [4]

C[S+](C)CC[C@H](N)C(=O)O
inactive: Potency [1] | Potency [2] | Potency [5] | Potency [3] | Potency [4]

C=CC1CN2CCC1CC2[C@@H](O)c1ccnc2ccc(OC)cc12 (stereo not given in full)
inactive: Potency [1] | Potency [5]
active: Potency [2] 32200 nM | Potency [3] 708 nM | Potency [4] 112 nM

O=C1[C@@H]2C[C@@H]3C[C@H]1C[C@@](O)(C3)C2
inactive: Potency [1] | Potency [5] | Potency [3] | Potency [4]

O=C1C(I)=CC(=C(c2cc(I)c(O)c(I)c2)c2ccccc2C(=O)O)C=C1I
inactive: Potency [1] | Potency [5] | Potency [3] | Potency [4]

CC(=O)OCC(=O)[C@@]1(O)CCC2C3C[C@H](C)C4=CC(=O)C=CC4(C)C3C(O)CC21C (stereo not given in full)
inactive: Potency [6] | Potency [1] | Potency [2] | Potency [5] | Potency [3] | Potency [4]

Cc1cn([C@H]2CC(F)[C@@H](CO)O2)c(=O)[nH]c1=O (stereo not given in full)
inactive: Potency [6] | Potency [1] | Potency [2] | Potency [5] | Potency [3] | Potency [4]

CC1(C)SC2C(NC(=O)C(C(=O)O)c3ccccc3)C(=O)N2C1C(=O)O (stereo not given)
inactive: Potency [7] | Potency [8] | Potency [9] | Potency [6] | Potency [1] | Potency [2] | Potency [5] | Potency [3] | Potency [4]

CC(O)C1CCC2C3CCC4CC(O)CCC4(C)C3CCC12C (stereo not given)
inactive: Potency [6] | Potency [1] | Potency [5] | Potency [3] | Potency [4]

CC(=O)OCC(=O)[C@@]1(O)CCC2C3CCC4=CC(=O)C=CC4(C)C3C(O)C[C@]21C (stereo not given in full)
inactive: Potency [7] | Potency [8] | Potency [9] | Potency [6] | Potency [1] | Potency [2] | Potency [5] | Potency [3] | Potency [4]

C[C@H]1[C@@H](OC(=O)CCC(=O)O)OC2OC3(C)CC[C@H]4[C@H](C)CC[C@@H]1[C@@]24OO3 (stereo not given in full)
active: Potency [2] 2560 nM | Potency [3] 3.5 nM | Potency [4] 2.5 nM
inactive: Potency [6] | Potency [5]

OC[C@@H]1O[C@](CO)(O[C@H]2O[C@H](CO)[C@@H](O)[C@H](O)[C@H]2O)[C@H](O)[C@H]1O
inactive: Potency [6] | Potency [1] | Potency [5] | Potency [3] | Potency [4]

CCCCCCCCCCCC(=O)OCC(O)C1OCC(O)C1O (stereo not given)
inactive: Potency [1] | Potency [2] | Potency [3] | Potency [4]

Cc1onc(-c2c(F)cccc2Cl)c1C(=O)NC1C(=O)N2C1SC(C)(C)C2C(=O)O (stereo not given)
inactive: Potency [6] | Potency [1] | Potency [2] | Potency [5] | Potency [3] | Potency [4]

CO[C@H]1C[C@@H]2CC[C@@H](C)[C@@](O)(O2)C(=O)C(=O)N2CCCC[C@H]2C(=O)O[C@H]([C@H](C)C[C@@H]2CC[C@@H](O)[C@H](OC)C2)CC(=O)[C@H](C)/C=C(\C)[C@@H](O)[C@@H](OC)C(=O)[C@H](C)C[C@H](C)/C=C/C=C/C=C/1C
inactive: Potency [2] | Potency [5]
active: Potency [3] 1780 nM | Potency [4] 2240 nM

CC(CCC(=O)O)C1CCC2C3C(=O)C[C@@H]4CC(=O)CC[C@@]4(C)C3CC(=O)[C@]12C (stereo not given in full)
inactive: Potency [7] | Potency [8] | Potency [9] | Potency [6] | Potency [1] | Potency [2] | Potency [5] | Potency [3] | Potency [4]

CC[C@@H]1/C=C(\C)C[C@H](C)C[C@H](OC)[C@H]2O[C@@](O)(C(=O)C(=O)N3CCCC[C@H]3C(=O)O[C@H](/C(C)=C/[C@@H]3CC[C@H](Cl)[C@H](OC)C3)[C@H](C)[C@@H](O)CC1=O)[C@H](C)C[C@@H]2OC
inactive: Potency [6] | Potency [1] | Potency [2] | Potency [5] | Potency [4]

CCN1CCN(C(=O)NC(C(=O)NC2C(=O)N3C(C(=O)O)=C(CSc4nnnn4C)CSC23)c2ccc(O)cc2)C(=O)C1=O (stereo not given)
inactive: Potency [7] | Potency [8] | Potency [9] | Potency [6] | Potency [1] | Potency [2] | Potency [4]

CCCCC(=O)O[C@]1(C(=O)CO)CCC2C3CCC4=CC(=O)CCC4(C)C3C(O)CC21C (stereo not given in full)
active: ratio activity, negative = inhibition [5] -11.9%
inactive: Potency [1] | Potency [2] | Potency [3] | Potency [4]

C=NC(C(=O)NC1C(=O)N2C1SC(C)(C)C2C(=O)O)c1ccccc1 (stereo not given)
inactive: Potency [8] | Potency [9] | Potency [1] | Potency [2] | Potency [5] | Potency [4]

O=C(O)c1ccc(N[C@@H]2OC[C@@H](O)[C@@H](O)[C@@H]2O)cc1
inactive: Potency [1] | Potency [2] | Potency [4]

CO/N=C(/C(=O)N[C@@H]1C(=O)N2C(C(=O)O)=C(CSc3cnns3)CS[C@H]12)c1csc(N)n1
inactive: Potency [2] | Potency [5] | Potency [3]

OCC1O[C@H](Oc2ccc(O)cc2)C(O)C(O)C1O (stereo not given in full)
inactive: Potency [7] | Potency [8] | Potency [9] | Potency [1] | Potency [2] | Potency [4]

CCCCCCCCCCCCCCCC(=O)OC[C@H](O)[C@H]1OC[C@@H](O)[C@@H]1O
inactive: Potency [6] | Potency [1] | Potency [5] | Potency [3]

CNC1C(O)C(OC2C(NC(=O)C(O)CN)CC(N)C(OC3OC(CN)C(O)C(O)C3O)C2O)OCC1(C)O (stereo not given)
inactive: Potency [6] | Potency [1] | Potency [2] | Potency [5] | Potency [3] | Potency [4]

NC(=O)c1ncn(C2OC(CO)C(O)C2O)c1N (stereo not given)
inactive: Potency [7] | Potency [8] | Potency [9] | Potency [6] | Potency [1] | Potency [2] | Potency [5] | Potency [3] | Potency [4]

CO/N=C(/C(=O)N[C@@H]1C(=O)N2C(C(=O)O)=C(CSC(=O)c3ccco3)CSC12)c1csc(N)n1 (stereo not given in full)
inactive: Potency [6] | Potency [1] | Potency [2] | Potency [5] | Potency [4]

Source: PubChem BioAssay (NCATS)
